In PubChem BioAssay (NCI):
This is part of a sample that, as a whole, favours compounds with a hit. Of some 83,000 tested, about 20% had one in any assay.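 Method: cells in 96-well plates; compound added at one concentration; 48 h incubation; percent growth measured; values under 10 scored active.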 A number with no mark means an inactive call. Activity calls are given as the source filed them.

What was measured:
Assay in all cases: NCI-60 one-dose screen, 48 h (100 = growth as untreated, 0 = no growth, -100 = all killed)
Conditions in all cases: 10 µM unless noted
HT29 colon = test system: HT29 colon
SNB-75 CNS = test system: SNB-75 CNS
SNB-19 CNS = test system: SNB-19 CNS
U251 CNS = test system: U251 CNS
SK-MEL-5 melanoma = test system: SK-MEL-5 melanoma
UACC-62 melanoma = test system: UACC-62 melanoma
LOX IMVI melanoma = test system: LOX IMVI melanoma
SK-MEL-28 melanoma = test system: SK-MEL-28 melanoma
SK-MEL-2 melanoma = test system: SK-MEL-2 melanoma

| SMILES | growth (HT29 colon) | growth (SNB-75 CNS) | growth (SNB-19 CNS) | growth (U251 CNS) | growth (SK-MEL-5 melanoma) | growth (UACC-62 melanoma) | growth (LOX IMVI melanoma) | growth (SK-MEL-28 melanoma) | growth (SK-MEL-2 melanoma) |
| --- | --- | --- | --- | --- | --- | --- | --- | --- | --- |
| Cc1cc2cn3c4cccnc4[nH]c(=O)c3c2cc1C | -76.3% (active) | 79.3% | 56.4% | -71.2% (active) | 44.4% | 61.2% | -68.5% (active) | 86.6% | 58.2% |
| O=C(Nc1ccc(C2=NCCCN2)cc1)Nc1ccc(C2=NCCCN2)cc1 | 92.4% | 94.5% | 96.7% | 93.7% | 69.7% | 87.7% | 89.9% | 86.9% | 49% |
| CC1=C(C(=O)Nc2ccccc2)C(c2ccc3c(c2)OCCO3)NC(=O)N1 (stereo not given) | 108% | 102% | 99.6% | 105% | 101% | 101% | 94.7% | 111% | 125% |
| COc1cc2c(cc1OCCCOc1ccc(-c3cc4ccccc4c4ccccc34)cc1)N=C[C@@H]1CCCN1C2=O | -46.6% (active) | -78% (active) | -46.8% (active) | -79.3% (active) | -80.2% (active) | -83.6% (active) | -62.1% (active) | -62.2% (active) | -78.8% (active) |
| CCOc1ccccc1C(=O)OCC(=O)Nc1cccc(S(=O)(=O)N(C)C)c1 | 98.6% | 82.7% | 83.5% | 105% | 97.4% | 94.5% | 101% | 104% | 94.2% |
| N#CCNc1ccccc1N | 86.4% | 77.8% | 117% | 97.2% | 96% | 95.3% | 95.1% | 110% | 107% |
| COc1cc(/C=C/C(=O)Nc2cccnc2Nc2cc(OC)c(OC)c(OC)c2)cc(OC)c1OC | 94.3% | 82.1% | 96.5% | 91.3% | 93.6% | 84.4% | 101% | 103% | 96.4% |
| CSC1=Nc2c(c(C)c(-c3ccccc3)n2CCCN2CCCCC2)C2=NC(=O)C[C@H](C)N12 | 21.4% | 50.3% | 20.2% | 11.8% | 9.86% (active) | 53.7% | 42.3% | 43.2% | 62.8% |
| O=C1OCCCCCCCCCC#Cc2ccccc21 | 70.8% | 88.7% | 98.6% | 115% | 89% | 99.2% | 140% | 110% | 109% |
| C[n+]1c2ccccc2c(NC2CCNCC2)c2[nH]c3ccccc3c21 | 2.95% (active) | 7.49% (active) | -12.4% (active) | 1.08% (active) | 7.09% (active) | -73.3% (active) | 13.2% | 10.6% | -46.4% (active) |
| O=C(/C=C/c1cccnc1)/C=C/c1cccnc1 | -55.2% (active) | 24.7% | 21.5% | -34.9% (active) | 21% | -69.4% (active) | -84% (active) | -78.4% (active) | 64.1% |
| CC(=O)Oc1c(C)c(OC(C)=O)c2c(c1C(C)=O)OC1CC(=O)C(C(C)=O)=C(O)C21C (stereo not given) | 100% | 94.7% | 95.4% | 91.6% | 95.4% | 95.9% | 86.7% | 119% | 107% |
| Cc1cc(NC(=O)Nc2cc(Cl)ccc2C)no1 | 106% | 76.8% | 110% | 108% | 102% | 91.1% | 99.3% | 142% | 116% |
| CCOC(=O)C1=NN(c2ccc(Cl)cc2)C2C3N(c4ccc(Cl)cc4)N=C(C(=O)OCC)N3c3ccccc3N12 (stereo not given) | 93.3% | 91.1% | 118% | 114% | 92.7% | 101% | 113% | 108% | 102% |
| O=C(Nc1ncc([N+](=O)[O-])s1)c1cccc([N+](=O)[O-])c1 | 51.4% | 30.3% | 32.8% | 52% | -14.2% (active) | 9.35% (active) | 52.1% | 56.8% | 16.9% |
